Screen size: about 53,000 sequences; about 3,700 (7%) were called active.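 The calls were made as follows: active = gene knockdowns whose robust z-score for IL-1 alpha signal is at least 2 or at most -2, so actives lie on both sides; inactive = the rest.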 The full list was thinned out, with actives kept by preference.

This experiment is described as follows: Components of the Cytosolic LPS Sensing Pathway: Gene Identification via Genome-wide siRNA Screen.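 Also: robust z of the log signal after scaling to non-targeting control siRNA wells of the plate.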 The conditions noted are these: RAW264.7 macrophages, IL-1a HTRF, actives lie on both sides, screened at 100 nM (by protocol), cells primed 5 h with Pam3CSK4 first. An outline of the steps:
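RAW264.7 mouse macrophages reverse-transfected with single siRNAs (100 nM final) for 48h, primed with Pam3CSK4 for 5 hours, then transfected with LipidA for 24 hour. Supernatant IL-1a read by HTRF; values normalized to negative-control median, log-transformed robust z-scores.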
A general note: Time-resolved FRET reads energy transfer from a long-lived donor to a nearby acceptor.
Turning to GGAGCAAGUAUUUACAUUGTT against Psmd10, the z-score is 1.55 (inactive).

Take GGCUCCUAGCUGUUUCAGUTT against Hormad1: the z-score is -1.62 (inactive).

Take GGGCUAUUAAAUGAUUUCATT against Pax1: the z-score was 5 (active).

Consider CGACAUUUUACUAAGAGAUTT against Idnk, for which the z-score is -0.895 (inactive).

On to CCCGAGAUGAGGAACUUUUTT against Ndnf, for which the z-score is -0.359 (inactive).

As to CCGUGGAUUGUGGAAUAAUTT against Xpnpep3, the z-score was -1.39 (inactive).

GGCGUGUCUGUAAAAUCUUTT against Exo5: the z-score is 0.656 (inactive).

GGAAAAUCCCUCUUUGGCUTT against Sez6l2: the z-score is -0.566 (inactive).

For CGUACAACCUCAAGGUUCUTT against Lag3, the z-score was -1.68 (inactive).

With GCAACGGAGGGUCAUUUCATT against Wipf2, the z-score was 2.54 (active).

On to CGCGGUGGAGCUUCGAGAATT against Nrtn, for which the z-score is 0.374 (inactive).

As for GGAUGCUUACGGGAGACGATT against Tmem9, the z-score is -0.595 (inactive).

For the sequence GCACAAAAAAGUGAUAUUGTT against Hdlbp, the z-score is 0.41 (inactive).

Consider GGCCAGAACUGUUCCAAUUTT against Cilp, for which the z-score was 1.15 (inactive).

Take GGCAGAAAGACAUUUUCUUTT against Ift80: the z-score is -2.53 (active).

Turning to GCCUUAUUACUGACCUUUUTT against Smarcd2, the z-score is 1.77 (inactive).

With GGCAUUACAGUGUUUCUGCTT against Tgfbr1, the z-score is -0.288 (inactive).

Turning to GGAGAAAAGAGUUUGCCCGTT against Wfdc12, the z-score is -0.329 (inactive).

With GGGACAACCCAUCAACAAUTT against Catsper1, the z-score is -0.614 (inactive).

In the case of GCUCAGAAUAUCACAUCAATT against Ppm1b, the z-score is -1.59 (inactive).

For CCAUAAAUCAUGAACUGGUTT against Sesn3, the z-score is -1.41 (inactive).

Regarding GGCGUAUUUGUCAUUUCUUTT against Dis3l, the z-score was 0.013 (inactive).

Turning to GGCUCUGUUGAAUGCAACGTT against Slc39a6, the z-score is -2.15 (active).

For GGUACUUCCUACCUAACAGTT against Nipa1, the z-score was -0.235 (inactive).

For GGUUUUGGAAAAAGUGGAUTT against Chp1, the z-score was -0.867 (inactive).

As to GGACAUACAAAUCUUCAUUTT against Mta2, the z-score was 0.886 (inactive).

Take “ACUCAGUCAUUAAAGAGUGTT against G430095P16Rik”: the z-score is 0.447 (inactive).

GGAGAGGAGACACAUCAGUTT against Gnpat: the z-score is -0.067 (inactive).

As to CCAGGAGGAUACAAUCCCUTT against Rgs3, the z-score was -3.38 (active).

For the sequence GGAUGCAUGAGAAAUGUUATT against Tbc1d14, the z-score is -0.0572 (inactive).

As for GGAAACCCAAUAUCAAACUTT against Rnf138, the z-score is 0.252 (inactive).

For GACUAAACAGAUCUUCUCUTT against Klra15, the z-score was -0.651 (inactive).

In the case of GGAUGAGGAGAUAAAGUCUTT against Misp, the z-score is -0.981 (inactive).

As to GGGAGAAGCAAUUUUUAACTT against Gpr34, the z-score is 0.132 (inactive).

Consider GCCGUACCAUGUAAUGCCATT against Naa60, for which the z-score is -2.05 (active).

With GGACCUCACAAGUGUUUAUTT against Pola1, the z-score is -0.837 (inactive).

For GGUCCUCAAGAUCUUUGUGTT against Extl1, the z-score was 0.0445 (inactive).

In the case of GGUGGUAACCAAUCAUUACTT against Cd200r1, the z-score was -0.296 (inactive).

As to GGGUGUUGAUGUCAUUGUGTT against Dbn1, the z-score was 1.51 (inactive).

For GGCUACAAAGGAGUUCCUATT against Sgf29, the z-score was 0.516 (inactive).

In the case of GGCUCAGAUACUCUUAUAATT against Aknad1, the z-score is -3.24 (active).

Take GGGAAUAUUUUCAAGUUGCTT against Tmem14a: the z-score is 0.795 (inactive).

Take GCUGUCUAGUACAUCUGACTT against Cry2: the z-score is -0.32 (inactive).

With GGUACGUGAGAGAAUUCUGTT against Trem2, the z-score is 3.14 (active).

For AAGGUUUGGAAACUCAUUGTT against Zbtb25, the z-score is -1.77 (inactive).

Take CCGAAAUAAGGCUAGCUCATT against Rfx6: the z-score is -0.282 (inactive).

As for UGUCAACUGACUGUAGUAATT against Zmynd12, the z-score was 1.66 (inactive).

On to GGACAAGUCAAUUUGUUGGTT against Zfp36l1, for which the z-score is 0.277 (inactive).

As to “GACAUUUGUAUGCAGUCAUTT against Vmn1r193”, the z-score was -2.65 (active).

Regarding GGUAAAAAGGGUGUGUACUTT against Pdzk1, the z-score was 0.00178 (inactive).

In the case of GGGAAUCUGAUGAAGAUGGTT against Grin3b, the z-score was -1.56 (inactive).

CGACAUCCCAAUAAACAAGTT against Lcn3: the z-score was -1.1 (inactive).

With GGAUUUUGUUCUUACAGUUTT against Nfia, the z-score was 2.8 (active).

As for GGAGCUAGCUGAGUUCAUGTT against Arhgap4, the z-score was 1.22 (inactive).

Regarding GGAUCUGAAGGUGAUGUCATT against H2-Q10, the z-score is -2.72 (active).

Turning to GCUCUGCUAUCGUGAUCUGTT against Kctd13, the z-score was 1.68 (inactive).

Turning to GAGCCAAAUCAGGAACAGCTT against Trim29, the z-score was 1.4 (inactive).

Consider GCAAAGCCUUACCAUGUAATT against Ighg, for which the z-score is 1.33 (inactive).

For the sequence GGACUUUCUGAGUAAGAAUTT against Coa8, the z-score was -0.873 (inactive).

Turning to CGCUUUAUUAGAUGGGCUATT against Dlx5, the z-score was -2.27 (active).

As for GUGGGAUUCCAGUAGAAAUTT against Olfr1116, the z-score was 0.559 (inactive).

In the case of GGACUUGAUUAUCUACACUTT against Stk24, the z-score is -2.24 (active).

Regarding GGAGCUCAAGAGCUGGGUUTT against Tor2a, the z-score was -1.1 (inactive).

For CCCUGCUGGUUGGUAAUCATT against F830005K03Rik, the z-score is 0.548 (inactive).

Consider CCAAUUUGACCCAUACUAUTT against Crtc2, for which the z-score was 1.61 (inactive).

In the case of GCUCAUAAUUUUGACAGCUTT against Cyp51, the z-score was 0.168 (inactive).

For the sequence GGCACUUCUUGGACAUCAUTT against Sfxn5, the z-score is -0.019 (inactive).

As for CCCUCCAUGGAAAUGACAUTT against Slit3, the z-score is 2.4 (active).

As for GGUAUUCUGGCAAGACCACTT against Aatf, the z-score was 1.31 (inactive).
